As a reminder, the inhibition is the drop in the measured response relative to a control, in per cent.

The target in experiment [1] is MAP/microtubule affinity-regulating kinase 3 (Homo sapiens) (UniProt P27448). The conditions noted are these: at 1 µM.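 Also: reported values are averaged percent inhibition of MARK3.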
In experiment [2] the target is T1, MAP/microtubule affinity-regulating kinase 4 (Homo sapiens) (UniProt Q96L34).
T1 sequence (whole entry): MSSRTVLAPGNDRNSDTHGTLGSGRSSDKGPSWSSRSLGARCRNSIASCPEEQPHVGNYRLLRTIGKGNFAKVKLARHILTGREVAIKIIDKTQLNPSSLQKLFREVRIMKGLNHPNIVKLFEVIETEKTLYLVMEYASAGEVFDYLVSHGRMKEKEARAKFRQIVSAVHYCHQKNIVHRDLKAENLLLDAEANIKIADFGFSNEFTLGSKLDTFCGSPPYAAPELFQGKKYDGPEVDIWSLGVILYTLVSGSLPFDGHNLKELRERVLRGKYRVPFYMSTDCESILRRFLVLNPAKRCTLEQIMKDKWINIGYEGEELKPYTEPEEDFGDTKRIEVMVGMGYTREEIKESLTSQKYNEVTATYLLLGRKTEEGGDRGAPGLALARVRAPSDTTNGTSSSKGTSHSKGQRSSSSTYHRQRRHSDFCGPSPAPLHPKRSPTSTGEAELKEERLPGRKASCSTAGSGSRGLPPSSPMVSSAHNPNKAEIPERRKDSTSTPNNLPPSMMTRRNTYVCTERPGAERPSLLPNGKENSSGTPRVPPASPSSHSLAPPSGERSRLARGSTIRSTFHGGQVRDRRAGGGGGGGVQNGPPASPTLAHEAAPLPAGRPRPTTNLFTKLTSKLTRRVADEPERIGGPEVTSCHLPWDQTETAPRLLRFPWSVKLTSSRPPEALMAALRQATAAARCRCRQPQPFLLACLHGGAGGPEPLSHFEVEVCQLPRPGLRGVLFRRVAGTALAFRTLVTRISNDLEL
The conditions noted are these: at 0.1 µM.

Experiment [3] has as its target T1, MAP/microtubule affinity-regulating kinase 4 (Homo sapiens). Conditions: at 1 µM.
For experiment [4], the target named is Maternal embryonic leucine zipper kinase (Homo sapiens) (UniProt Q14680). Conditions: at 0.1 µM.
Sequence of Maternal embryonic leucine zipper kinase (Homo sapiens) (Q14680 whole entry, looked up): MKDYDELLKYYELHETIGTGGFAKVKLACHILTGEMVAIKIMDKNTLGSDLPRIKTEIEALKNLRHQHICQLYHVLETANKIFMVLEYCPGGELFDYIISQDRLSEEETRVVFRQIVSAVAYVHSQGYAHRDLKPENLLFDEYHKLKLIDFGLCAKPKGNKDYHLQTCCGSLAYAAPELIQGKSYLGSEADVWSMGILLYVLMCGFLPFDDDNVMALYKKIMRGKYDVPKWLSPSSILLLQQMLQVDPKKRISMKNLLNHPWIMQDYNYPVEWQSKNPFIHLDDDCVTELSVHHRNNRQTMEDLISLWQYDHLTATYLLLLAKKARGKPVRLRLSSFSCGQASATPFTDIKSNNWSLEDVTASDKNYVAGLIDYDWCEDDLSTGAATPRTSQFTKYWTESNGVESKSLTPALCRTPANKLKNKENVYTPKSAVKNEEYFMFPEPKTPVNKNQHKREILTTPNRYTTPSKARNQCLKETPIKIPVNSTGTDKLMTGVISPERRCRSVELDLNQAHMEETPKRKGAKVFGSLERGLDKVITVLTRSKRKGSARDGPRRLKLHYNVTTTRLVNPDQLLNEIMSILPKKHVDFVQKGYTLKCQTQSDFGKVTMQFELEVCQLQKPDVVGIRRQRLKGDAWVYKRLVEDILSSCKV
Experiment [5] has the same target. Conditions: at 1 µM.
The target of experiment [6] is MAP kinase-interacting serine/threonine-protein kinase 1 (Homo sapiens) (UniProt Q9BUB5). The conditions noted are these: at 0.1 µM.
Sequence of MAP kinase-interacting serine/threonine-protein kinase 1 (Homo sapiens) (Q9BUB5 whole entry, looked up): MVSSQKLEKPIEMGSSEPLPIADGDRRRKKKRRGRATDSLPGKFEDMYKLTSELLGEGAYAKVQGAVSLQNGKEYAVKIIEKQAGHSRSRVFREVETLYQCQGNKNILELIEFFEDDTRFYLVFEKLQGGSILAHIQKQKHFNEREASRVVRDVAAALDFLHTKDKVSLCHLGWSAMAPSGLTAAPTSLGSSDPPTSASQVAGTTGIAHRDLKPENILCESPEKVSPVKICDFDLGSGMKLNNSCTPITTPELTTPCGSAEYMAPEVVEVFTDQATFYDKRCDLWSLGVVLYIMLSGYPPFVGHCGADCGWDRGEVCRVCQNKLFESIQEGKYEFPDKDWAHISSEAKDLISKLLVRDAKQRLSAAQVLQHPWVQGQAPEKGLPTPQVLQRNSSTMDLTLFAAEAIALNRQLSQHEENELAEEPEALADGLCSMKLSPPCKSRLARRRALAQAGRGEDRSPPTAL
For experiment [7] the target is unchanged. The conditions noted are these: at 1 µM.
Experiment [8] has as its target MAP kinase-interacting serine/threonine-protein kinase 2 (Homo sapiens) (UniProt Q9HBH9). Conditions: at 0.1 µM.
Experiment [9] has the same target. The conditions noted are these: at 1 µM.
The target of experiment [10] is Serine/threonine-protein kinase MARK2 (Homo sapiens) (UniProt Q7KZI7). The conditions noted are these: at 0.1 µM.
Sequence of Serine/threonine-protein kinase MARK2 (Homo sapiens) (Q7KZI7 whole entry): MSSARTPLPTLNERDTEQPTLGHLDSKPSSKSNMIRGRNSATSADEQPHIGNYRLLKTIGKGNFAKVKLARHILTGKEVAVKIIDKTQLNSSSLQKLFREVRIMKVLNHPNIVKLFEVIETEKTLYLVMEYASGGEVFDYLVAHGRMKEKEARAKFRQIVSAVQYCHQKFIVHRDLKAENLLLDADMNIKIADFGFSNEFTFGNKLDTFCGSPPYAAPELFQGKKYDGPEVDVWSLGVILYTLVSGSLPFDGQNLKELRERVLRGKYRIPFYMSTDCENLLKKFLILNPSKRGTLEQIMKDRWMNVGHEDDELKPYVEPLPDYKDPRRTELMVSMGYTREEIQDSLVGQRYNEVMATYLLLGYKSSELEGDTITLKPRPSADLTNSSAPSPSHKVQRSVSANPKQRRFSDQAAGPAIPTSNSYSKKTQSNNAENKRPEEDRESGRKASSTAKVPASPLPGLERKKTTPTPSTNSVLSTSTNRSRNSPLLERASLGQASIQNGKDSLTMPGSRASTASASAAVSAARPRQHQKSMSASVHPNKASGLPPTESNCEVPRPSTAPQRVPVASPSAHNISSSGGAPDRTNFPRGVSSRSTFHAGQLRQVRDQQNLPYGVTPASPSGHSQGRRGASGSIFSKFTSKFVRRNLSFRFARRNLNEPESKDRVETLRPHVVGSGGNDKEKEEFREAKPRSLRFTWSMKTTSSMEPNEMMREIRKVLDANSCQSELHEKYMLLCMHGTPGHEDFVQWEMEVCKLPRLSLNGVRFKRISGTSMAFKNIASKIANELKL
The target is the same in experiment [11]. The conditions noted are these: at 1 µM.
The target in experiment [12] is PAS domain-containing serine/threonine-protein kinase (Homo sapiens) (UniProt Q96RG2). The conditions noted are these: at 0.1 µM.
Sequence of PAS domain-containing serine/threonine-protein kinase (Homo sapiens) (Q96RG2 whole entry, the tested form may be a part): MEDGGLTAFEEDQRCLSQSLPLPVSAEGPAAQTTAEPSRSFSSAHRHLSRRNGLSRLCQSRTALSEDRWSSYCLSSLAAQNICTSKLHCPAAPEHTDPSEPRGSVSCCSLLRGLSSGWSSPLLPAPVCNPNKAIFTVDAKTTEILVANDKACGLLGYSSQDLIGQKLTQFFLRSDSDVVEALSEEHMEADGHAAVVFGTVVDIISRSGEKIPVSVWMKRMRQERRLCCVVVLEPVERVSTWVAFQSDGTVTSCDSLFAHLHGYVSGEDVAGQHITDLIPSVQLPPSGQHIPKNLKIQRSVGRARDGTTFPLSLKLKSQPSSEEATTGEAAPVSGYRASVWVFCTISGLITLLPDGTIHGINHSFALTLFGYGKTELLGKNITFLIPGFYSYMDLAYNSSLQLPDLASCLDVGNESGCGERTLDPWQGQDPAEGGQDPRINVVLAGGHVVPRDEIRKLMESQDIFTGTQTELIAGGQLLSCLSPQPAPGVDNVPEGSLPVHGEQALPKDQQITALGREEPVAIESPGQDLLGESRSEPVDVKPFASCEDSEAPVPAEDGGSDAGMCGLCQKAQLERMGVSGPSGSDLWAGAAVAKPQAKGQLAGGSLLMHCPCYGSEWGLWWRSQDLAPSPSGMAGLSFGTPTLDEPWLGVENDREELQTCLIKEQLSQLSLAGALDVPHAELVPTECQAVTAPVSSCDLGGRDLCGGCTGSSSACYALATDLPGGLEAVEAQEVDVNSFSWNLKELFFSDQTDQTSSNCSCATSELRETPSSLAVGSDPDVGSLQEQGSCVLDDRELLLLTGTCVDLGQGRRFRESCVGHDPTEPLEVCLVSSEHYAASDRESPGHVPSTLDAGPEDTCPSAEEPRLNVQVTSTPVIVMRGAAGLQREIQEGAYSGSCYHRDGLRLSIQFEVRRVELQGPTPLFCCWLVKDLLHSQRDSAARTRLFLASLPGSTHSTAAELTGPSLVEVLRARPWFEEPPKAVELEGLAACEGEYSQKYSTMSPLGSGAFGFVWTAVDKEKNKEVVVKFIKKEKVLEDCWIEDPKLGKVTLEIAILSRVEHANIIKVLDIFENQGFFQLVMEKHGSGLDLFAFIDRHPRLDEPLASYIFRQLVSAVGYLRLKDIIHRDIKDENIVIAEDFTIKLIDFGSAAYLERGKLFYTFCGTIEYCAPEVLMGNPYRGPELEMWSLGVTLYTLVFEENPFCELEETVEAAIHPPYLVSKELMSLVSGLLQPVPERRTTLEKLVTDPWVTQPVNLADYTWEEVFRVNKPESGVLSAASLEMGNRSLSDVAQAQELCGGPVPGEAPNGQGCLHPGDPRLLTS
The target is the same in experiment [13]. Conditions: at 1 µM.
The target of experiment [14] is Phosphorylase b kinase gamma catalytic chain, skeletal muscle/heart isoform (Homo sapiens) (UniProt Q16816). The conditions noted are these: at 0.1 µM.
Sequence of Phosphorylase b kinase gamma catalytic chain, skeletal muscle/heart isoform (Homo sapiens) (Q16816 whole entry, looked up, canonical isoform): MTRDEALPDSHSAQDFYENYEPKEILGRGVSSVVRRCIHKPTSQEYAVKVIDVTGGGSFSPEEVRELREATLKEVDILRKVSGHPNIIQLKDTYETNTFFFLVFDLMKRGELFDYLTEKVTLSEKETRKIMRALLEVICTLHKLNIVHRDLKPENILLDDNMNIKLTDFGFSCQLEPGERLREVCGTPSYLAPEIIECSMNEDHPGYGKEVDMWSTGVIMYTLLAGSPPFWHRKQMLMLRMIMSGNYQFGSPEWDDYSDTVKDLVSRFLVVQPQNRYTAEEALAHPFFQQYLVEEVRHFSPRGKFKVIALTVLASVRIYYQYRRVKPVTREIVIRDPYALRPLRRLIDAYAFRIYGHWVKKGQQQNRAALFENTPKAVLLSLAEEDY
For experiment [15] the target is unchanged. The conditions noted are these: at 1 µM.
Experiment [16] addresses T2, Phosphorylase b kinase gamma catalytic chain, liver/testis isoform (Homo sapiens) (UniProt P15735).
T2 sequence (whole entry): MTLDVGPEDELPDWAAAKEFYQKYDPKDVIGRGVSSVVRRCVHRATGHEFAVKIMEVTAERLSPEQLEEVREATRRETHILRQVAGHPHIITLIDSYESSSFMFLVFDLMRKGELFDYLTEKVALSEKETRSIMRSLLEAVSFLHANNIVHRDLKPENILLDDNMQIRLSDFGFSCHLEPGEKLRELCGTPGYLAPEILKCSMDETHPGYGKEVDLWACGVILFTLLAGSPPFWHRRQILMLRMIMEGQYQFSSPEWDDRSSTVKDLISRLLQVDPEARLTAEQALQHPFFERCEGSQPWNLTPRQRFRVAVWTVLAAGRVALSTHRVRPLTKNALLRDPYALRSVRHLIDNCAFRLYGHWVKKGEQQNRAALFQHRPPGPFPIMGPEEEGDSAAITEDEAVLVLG
Conditions: at 0.1 µM.

Experiment [17] deals with T2, Phosphorylase b kinase gamma catalytic chain, liver/testis isoform (Homo sapiens). Conditions: at 1 µM.
Experiment [18] concerns the target Serine/threonine-protein kinase pim-1 (Homo sapiens) (UniProt P11309). The conditions noted are these: at 0.1 µM.
Experiment [19] shares this target. Conditions: at 1 µM.
The target in experiment [20] is Serine/threonine-protein kinase pim-2 (Homo sapiens) (UniProt Q9P1W9). The conditions noted are these: at 0.1 µM.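 Also: reported value is the mean percent inhibition of PIM2, measured in the GSK PKIS kinase inhibitor set screen.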
Sequence of Serine/threonine-protein kinase pim-2 (Homo sapiens) (Q9P1W9 whole entry, looked up): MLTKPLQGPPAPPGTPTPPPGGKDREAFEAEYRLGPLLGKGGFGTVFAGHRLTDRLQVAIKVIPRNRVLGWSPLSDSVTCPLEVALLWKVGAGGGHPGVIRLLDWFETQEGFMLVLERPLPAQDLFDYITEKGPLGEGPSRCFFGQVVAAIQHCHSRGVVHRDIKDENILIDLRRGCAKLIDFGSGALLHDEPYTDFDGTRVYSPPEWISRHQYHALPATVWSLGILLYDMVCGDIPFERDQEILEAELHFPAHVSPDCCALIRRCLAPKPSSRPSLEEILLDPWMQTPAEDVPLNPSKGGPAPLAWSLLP

Sequence of Serine/threonine-protein kinase pim-1 (Homo sapiens) (P11309 whole entry, looked up): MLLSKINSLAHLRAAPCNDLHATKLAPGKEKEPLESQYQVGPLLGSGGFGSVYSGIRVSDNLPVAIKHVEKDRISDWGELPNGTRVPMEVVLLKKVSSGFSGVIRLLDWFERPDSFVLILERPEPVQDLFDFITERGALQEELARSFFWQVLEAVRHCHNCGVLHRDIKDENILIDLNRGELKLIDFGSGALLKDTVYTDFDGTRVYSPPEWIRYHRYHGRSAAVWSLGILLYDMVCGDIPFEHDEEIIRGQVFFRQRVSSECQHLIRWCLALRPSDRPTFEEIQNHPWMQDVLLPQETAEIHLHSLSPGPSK
Sequence of MAP/microtubule affinity-regulating kinase 3 (Homo sapiens) (P27448 whole entry, looked up): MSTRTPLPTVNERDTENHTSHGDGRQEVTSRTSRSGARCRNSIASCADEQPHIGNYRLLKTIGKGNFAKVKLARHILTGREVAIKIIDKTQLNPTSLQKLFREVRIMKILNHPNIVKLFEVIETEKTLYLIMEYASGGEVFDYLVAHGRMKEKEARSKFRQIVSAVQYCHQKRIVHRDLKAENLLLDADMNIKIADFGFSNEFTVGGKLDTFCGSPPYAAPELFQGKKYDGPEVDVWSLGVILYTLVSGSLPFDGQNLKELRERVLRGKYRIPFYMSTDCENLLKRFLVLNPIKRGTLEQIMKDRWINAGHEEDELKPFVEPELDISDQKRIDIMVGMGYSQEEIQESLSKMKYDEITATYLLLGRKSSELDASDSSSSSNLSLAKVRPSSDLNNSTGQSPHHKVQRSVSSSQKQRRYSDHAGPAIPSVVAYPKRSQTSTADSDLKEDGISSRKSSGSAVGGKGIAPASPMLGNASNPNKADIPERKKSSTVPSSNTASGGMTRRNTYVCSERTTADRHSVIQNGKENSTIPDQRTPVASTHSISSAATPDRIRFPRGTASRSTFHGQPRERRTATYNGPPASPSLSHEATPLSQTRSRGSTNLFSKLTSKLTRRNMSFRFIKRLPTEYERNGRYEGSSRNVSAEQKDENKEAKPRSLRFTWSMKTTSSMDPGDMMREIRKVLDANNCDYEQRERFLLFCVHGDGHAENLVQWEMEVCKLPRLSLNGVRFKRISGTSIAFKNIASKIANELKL

Regarding `CCn1c(-c2nonc2N)nc2c(C#CC(C)(C)O)nc(O[C@@H](CN)c3ccccc3)cc21`, the inhibition came out at 101% in experiment [1]; 74.5% in [2]; 90.7% in experiment [3]; 42.2% in [4]; 90.4% in [5]; 0.51% in experiment [6]. Besides, the inhibition in experiment [7] was determined as 6.37%; in [8] it was 5.3%; in experiment [9], 33.1%; in [10] it was 63.9%; in experiment [11], 90.5%; in experiment [12] it was 0.53%. Further, the inhibition in experiment [13] was 15.9%; in experiment [14], 1.61%; in experiment [15], 12.3%; in [16], -3.09%; in experiment [17], -0.93%; in experiment [18], 4.64%. The inhibition in experiment [19] is 35.2%; in experiment [20] it was 2.45%.
As for `Fc1ccc(-c2ncn(C3CCNCC3)c2-c2ccnc(Oc3ccccc3)n2)cc1`, the inhibition in [1] is -0.46%; in experiment [2] it was 1.68%; in [3] it was 1.42%; in experiment [4], 3.76%; in [5], 4.43%; in experiment [6] it was 1.38%. For the same compound, the inhibition was 2.07% in [7]; 1.12% in experiment [8]; 0.76% in experiment [9]; -1.21% in [10]; -1.83% in experiment [11]; 0.55% in experiment [12]. Besides, the inhibition was -1% in [13]; 3.99% in experiment [14]; 2.25% in [15]; 1.69% in experiment [16]; 1.14% in experiment [17]; -1.15% in experiment [18]. For the same compound, the inhibition is -0.11% in experiment [19] and -3.22% in experiment [20].
On to `Nc1nonc1-c1nc2cnccc2n1C1CCCCC1`, for which the inhibition in experiment [1] is 24.2%; in experiment [2], 2.83%; in experiment [3], 10.8%; in [4], 10.3%; in [5], 74.6%; in experiment [6], -0.38%. Besides, the inhibition is 4.63% in [7]; 0.19% in [8]; 8.42% in experiment [9]; 3.67% in experiment [10]; 21.9% in experiment [11]; 1.01% in experiment [12]. Further, the inhibition in experiment [13] was 12.9%; in experiment [14] it was -3.58%; in experiment [15] it was 8.25%; in [16] it was -4.48%; in [17], -2.24%; in experiment [18] it was 29.8%. Further, the inhibition turned out to be 79.2% in experiment [19] and 5.24% in experiment [20].
As for `CCn1c(-c2nonc2N)nc2c(C#CC(C)(C)O)ncc(OC[C@@H]3CCCN3)c21`, the inhibition in experiment [1] came out at 67.9%; in experiment [2], 11.6%; in experiment [3], 55.2%; in experiment [4], 1.75%; in experiment [5], 18.4%; in [6] it was 1.39%. For the same compound, the inhibition in experiment [7] was 1.82%; in experiment [8], 0.48%; in [9], -0.07%; in experiment [10], 12.9%; in experiment [11], 51.9%; in experiment [12] it was 0.57%. Besides, the inhibition in [13] turned out to be 7.61%; in [14] it was 1.02%; in experiment [15], 2.21%; in experiment [16], 1.45%; in experiment [17], 1.65%; in experiment [18] it was 1.6%. The results for the inhibition in experiment [19] and in experiment [20] were 7.63% and 1.1%, respectively.
With `COc1cc(C=NNc2ncnc3c2cnn3Cc2ccccc2)ccc1O`, the inhibition is 4.6% in [1]; 1.11% in experiment [2]; 3.25% in experiment [3]; 13.2% in experiment [4]; 47.1% in experiment [5]; -2.04% in experiment [6]. Moreover, the inhibition in [7] is 0.25%; in [8], -0.35%; in [9], 1.29%; in [10], 1.79%; in experiment [11] it was 4.82%; in [12], -0.31%. Besides, the inhibition is 0.37% in experiment [13]; -1.3% in experiment [14]; 2.64% in [15]; -7.11% in experiment [16]; -6.49% in experiment [17]; -0.98% in experiment [18]. The results for the inhibition in [19] and in experiment [20] were 1.73% and 0.65%, respectively.
As for `COc1cccc(-n2ncc3c(N/N=C/c4ccncc4)ncnc32)c1`, the inhibition stood at 7.7% in [1]; 1.15% in experiment [2]; 5.01% in experiment [3]; 2.47% in experiment [4]; 6.51% in experiment [5]; 23.2% in experiment [6]. Also, the inhibition in [7] amounted to 70.4%; in experiment [8] it was 15.2%; in experiment [9], 59.2%; in experiment [10], 1.24%; in experiment [11] it was 2.54%; in [12], 0.3%. Also, the inhibition came out at 0.25% in experiment [13]; 5.39% in experiment [14]; 17.6% in experiment [15]; 5.48% in [16]; 7.43% in [17]; 1.36% in experiment [18]. Besides, the inhibition was 3.36% in experiment [19] and 0.77% in experiment [20].
`CCn1c(-c2nonc2N)nc2c(C#CCN)ncc(OCCCN)c21`: the inhibition in experiment [1] was 11.4%; in experiment [2] it was 3.8%; in [3] it was 6.19%; in [4] it was -1.84%; in [5] it was 16%; in [6], -0.19%. Moreover, the inhibition in [7] worked out at 7.05%; in [8] it was 5.13%; in experiment [9], 10.2%; in [10] it was 7.01%; in [11], 10.1%; in experiment [12] it was 1.4%. Further, the inhibition is 16.9% in experiment [13]; 3.15% in experiment [14]; 5.73% in experiment [15]; -1.7% in [16]; 4.75% in experiment [17]; 4.76% in experiment [18]. Besides, the inhibition worked out at 36% in experiment [19] and 3.26% in experiment [20].

For the origin of these results see ChEMBL document CHEMBL1961873, “Compounds: GSK PKIS; Assays: Nanosyn kinase panel” (2012).
